DT40 TDP1 CPT: qHTS for Inhibitors of human tyrosyl-DNA phosphodiesterase 1 (TDP1): qHTS in cells in presence of CPT; chicken DT40 Tdp1-/-;hTDP1 cells + 20 nM CPT, ATP luminescence, 48 h; Potency, µM (doses to about 46.2 µM), inactives show top-dose activity change, negative = growth inhibition, hits mostly inhibitors; 420,000 tested, 12% active; AID 686979, 2013; note: potency is the fitted concentration of half-maximal effect; nearly all actives have a fitted effect of over 55% in size
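Cell growth measured by CellTiter-Glo luminescence after a minimum 48 h, 37 C compound exposure with 20 nM CPT in Tdp1-knockout DT40 cells stably expressing hTDP1, seeded 400/well; qHTS titration format.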
DT40 TDP1 no CPT: qHTS for Inhibitors of human tyrosyl-DNA phosphodiesterase 1 (TDP1): qHTS in cells in absence of CPT; Potency, µM (top dose mostly 46.2 µM), for the others: at the top dose activity change, negative = growth inhibition, actives largely listed as inhibitors; DT40 Tdp1-/- hTDP1 cells, no CPT, ATP luminescence, 48 h; AID 686978, 2013; 420,000 tested, 15% active; note: potency is the fitted concentration of half-maximal effect; nearly all actives have a fitted effect of over 55% in size
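Seeded 400 DT40-hTDP1 cells/well (vehicle DMSO, no 20 nM CPT); pinned compounds; ≥48 hr at 37 °C; CellTiter-Glo luminescence as viability measure.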
HT1080 IDH1KD tx: qHTS for induction of synthetic lethality in tumor cells producing 2HG: qHTS for the HT-1080-IDH1KD cell line; Potency, µM (titrated, usually from 46.1 µM), for the others: at the highest dose activity, negative = toxicity, hits mostly cytotoxic; HT-1080 IDH1 knockdown viability, ATP luminescence, 48 h; 360,000 tested, 2% active;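 note: potency is the fitted concentration of half-maximal effect; 0% = DMSO wells and -100% = cell-free medium wells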
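IDH1KD HT-1080 cells, 750/well, RPMI + 5% FBS; compound pinned after 2 h settling; 48 h, 37 °C; CellTiter-Glo luminescence; % activity normalised to DMSO and no-cell wells; curves fitted, classed by r2 and efficacy.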
HT1080-NT tox: qHTS for induction of synthetic lethality in tumor cells producing 2HG: qHTS for the HT-1080-NT fibrosarcoma cell line. 360,000 tested, 1.6% active. Potency, µM (titrated, usually from 46.1 µM), inactives show at the top dose activity, negative = less viability, actives largely listed as cytotoxic. HT-1080-NT fibrosarcoma viability, CellTiter-Glo ATP luminescence, 48 h;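 note: NT is the 2HG producing partner of a matched IDH1 knockdown line; potency is the fitted concentration of half-maximal effect; 0% = DMSO-treated cells and -100% = media-only wells without cells; nearly all actives have a fitted effect of over 55% in size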
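Viability by CellTiter-Glo luminescence after 48 h compound exposure at 37C of HT-1080-NT cells (750/well, RPMI, 5% FBS). % activity scaled between DMSO wells and medium-only wells, then curve-fitted and categorized by curve class.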
IL1B secr inh: qHTS for Inhibitors of Inflammasome Signaling: IL-1-beta AlphaLISA Primary Screen | AID 743279, 2014 | 360,000 tested, 4.7% active | activity change, % at 57.5 µM | THP-1 LPS/ATP IL-1B secretion, AlphaLISA, 16 h; hits give low values; in the data active = activity change below about -50%; inconclusive = mostly about -30% to -49%
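Secreted IL-1B measured by AlphaLISA bead assay after 16 h compound exposure of THP-1 cells; compounds (final up to 57.5 uM) added 1 h before LPS (250 ng/mL) and ATP (1.25 mM) stimulation; lower signal means less secretion.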
Starred values were filed as active, the others as inactive; ? = inconclusive; / = no result shown; [ ] = dose if it differs, or a comment. Only some compounds are listed: those with a hit (about 19% of all), similar ones and a draw of the others. Unless noted, calls come from the whole dose curve; as a rule, active = well fitted curve in the direction sought with a large enough effect; inconclusive = small, poorly fitted or top-dose-only effect, or another doubt; inactive = no such curve, though single readings can be large; an effect the other way counts as inactive or inconclusive. Unless noted, % is set by controls: 0 for no effect and ±100 for the full control effect.

SMILES | DT40 TDP1 CPT | DT40 TDP1 no CPT | HT1080 IDH1KD tx | HT1080-NT tox | IL1B secr inh
Cc1nn(CC(=O)NCc2ccccc2Br)c(=O)c2cc3occc3n12 | -2% | -8% | / | / | /
CCCCNC(=O)CCCCCNS(=O)(=O)c1ccc(Br)cc1 | -24% | ? | 4% | 2% | -4
CC(=O)N1CCC(c2nc3ccccc3n2C(C)C(=O)NCc2ccccc2)CC1 (configuration not stated) | 5% | 5% | 6% | 17% | 25
COc1cc(C(=O)N/N=C/c2cccc(Oc3ccccc3)c2)ccc1O | ? | ? | -22% | -20% | -21
CC12CCC(=O)N1C(C(=O)Nc1ccc(Cl)c(Cl)c1)CS2 (configuration not stated) | 14% | -26% | -20% | -15% | -50*
CCCCn1cnc2c(SCc3cccc(F)c3)nc(N)nc21 | -23% | ? | -15% | -15% | -25
S=C(NCCC1=CCCCC1)Nc1ccc(Cl)cc1 | 23µM* | 21µM* | 7% | 16% | 11
C#CCOCCOCCOCCNc1nc(N2CCN(C(=O)CCCCCCCCCCNC(=O)Cn3cc(C[C@@H](C)O)nn3)CC2)nc(N2CCN(C(=O)CCCCCCCCCCNC(=O)[C@H](CCCN=C(N)N)n3cc(C[C@@H](C)CC)nn3)CC2)n1 | ? | 16µM* | ? | ? | -97*
COC(=O)c1ccc(NC(=S)Nc2ccccn2)cc1 | ? | ? | -17% | 1% | -1
COc1ccc(/C=C\c2onc(C)c2S(=O)(=O)N2CCC(C(=O)Nc3cccc(C)c3C)CC2)cc1 | ? | -14% | / | / | /
Cc1ccc(Cc2c(-c3ccc(C)cc3)nc3ccc(Br)cn23)cc1 | 21µM* | 23µM* | -29% | ? | 47
CCc1c(C)nc2ncnn2c1NCCc1ccc(Cl)cc1 | 16µM* | 9.2µM* | -14% | -29% | -20
C=CCn1c(SCc2c(C)noc2C)nnc1C1COc2ccccc2O1 (configuration not stated) | ? | ? | -18% | -2% | 3
Cc1nn(CC(=O)NCc2cc3ccccc3[nH]2)c(C)c1[N+](=O)[O-] | -26% | -20% | -3% | 0% | -65*
COc1ccc(CNC(=O)Oc2ccccc2)cc1Cl | ? | 12µM* | -24% | -28% | 10
CCN1C(=O)c2ccccc2C1Nc1ccc(OCCN2CCCCC2)cc1 (configuration not stated) | -7% | -29% | / | / | /
CCc1ccc2ncc(S(=O)(=O)c3ccc(Cl)cc3)c(N3CCN(CC)CC3)c2c1 | ? | 16µM* | / | / | /
CN1Cc2c(N3CCOCC3)nc3sc(C(=O)c4ccccc4)c(N)c3c2CC1(C)C | 16µM* | ? | -10% | -14% | -10
C=CCN1C(=O)C(O)(CC(=O)c2ccccc2)c2ccccc21 (configuration not stated) | ? | 18µM* | 11%[9.24 µM] | 14% | 0
COc1ccc(S(=O)(=O)N2CCCC(C(=O)NCCN3CCOCC3)C2)cc1C (configuration not stated) | -7% | -16% | -1% | -2% | -15
CCn1c(SCc2cccc(C)c2)nnc1-c1ccccc1 | ? | ? | -14% | 5% | -12
CCN1CCN(Cc2ccc(NC(=O)c3cc(NC(=O)c4ccc5n[nH]nc5c4)cc(OC)c3)cc2C(F)(F)F)CC1 | 12% | -7% | 11% | 1% | 2
COc1cccc(-c2cn3c(n2)sc2cc(C(=O)NCc4cccs4)ccc23)c1 | 13µM* | 6.5µM* | / | / | /
COc1cc2[nH]c(=O)n(CCCCCC(=O)N3CC=C(c4ccccc4)CC3)c(=O)c2cc1OC | 26µM* | 16µM* | -1% | -7% | -73*
Cc1cc(=O)n2[nH]c(SCc3c(F)cccc3Cl)nc2n1 | 2% | ? | -11% | -18% | 17
SMILES | DT40 TDP1 CPT | DT40 TDP1 no CPT | HT1080 IDH1KD tx | HT1080-NT tox | IL1B secr inh
CN(C)CCCN(C(=O)COc1ccc(Cl)cc1)c1nc2ccc(F)cc2s1 | -11% | -21% | -9% | -8% | -65*
Cc1ccc2nsnc2c1NC(=O)COc1ccccc1F | 14% | -3% | 7% | 17% | -14
COc1ccc(-c2csc(/C(C#N)=C\c3ccc(O)c([N+](=O)[O-])c3)n2)cc1OC | ? | ? | ? | 1% | 11
COCCCN1C(=O)C(CC(=O)NCc2cccs2)CC(C(=O)N(C)C)=C1C (configuration not stated) | 3% | 3% | 0% | 18% | 17
C[C@@H](C(=O)NCCc1c[nH]c2ccccc12)[C@H]1C[C@]1(C)[C@H](NC(=O)OCc1ccccc1)c1ccccc1 | 6.5µM* | 16µM* | -14% | -10% | -23
CC(C)c1nnc(NC(=O)CCC(=O)NC2CC2)s1 | 9% | -1% | 12% | 6% | 13
CC1(C(=O)NS(=O)(=O)c2ccccc2Cl)CCN1C(=O)CC1CCCC1 (configuration not stated) | -3% | 1% | 21% | 14% | 25
CCN(CC)C(=O)c1ccc(-c2nnc(Nc3ccc(O)cc3)c3ccccc23)cc1 | -109% | ? | 10% | 11% | -11
O=C(O)COc1ccccc1/C=N/NC(=O)CSc1nnc(SCc2cccc3ccccc23)s1 | -7% | ? | 10% | 0% | 5
COc1ccccc1-c1cc(NC=O)c2ncc(-c3cccc(C(F)(F)F)c3)n2c1 | ? | 18µM* | -6% | -9% | -7
C=CCc1ccccc1OCCSc1nc(-c2ccc(C(C)(C)C)cc2)nc2cc(=O)[nH]n12 | 23µM* | ? | / | / | /
O=C(NCc1cccc(Cl)c1)NCc1noc2ccccc12 | ? | 16µM* | / | / | /
CC1CCCC(C)N1/N=C/c1ccccc1Br (configuration not stated) | ? | ? | 6% | 13% | 8
CC(=O)c1ccc(N2CCN(CC(=O)N(C3CC3)C3CCS(=O)(=O)C3)CC2)c(F)c1 (configuration not stated) | -2% | 2% | -2% | 6% | 11
COc1ccc(C(=O)Nc2ccc(O)c3ccccc23)cc1 | ? | 26µM* | ? | -27% | 0
